Article PMC4336329 (PLoS ONE, 2015)
The whole screen tested about 310,000 compounds, of which about 14,000 (4.5%) showed an effect of 50% or more. The effect is printed as a negative number. The entries come from a sample that favours strong results as a whole.

What follows are compounds tested against human ether-à-go-go-related gene (hERG) potassium channel (human, UniProt Q12809) (assay: primary screen, population patch clamp on CHO cells stably expressing hERG; higher = less effect of the substance).
Chain of human ether-à-go-go-related gene (hERG) potassium channel (Q12809 whole entry, looked up): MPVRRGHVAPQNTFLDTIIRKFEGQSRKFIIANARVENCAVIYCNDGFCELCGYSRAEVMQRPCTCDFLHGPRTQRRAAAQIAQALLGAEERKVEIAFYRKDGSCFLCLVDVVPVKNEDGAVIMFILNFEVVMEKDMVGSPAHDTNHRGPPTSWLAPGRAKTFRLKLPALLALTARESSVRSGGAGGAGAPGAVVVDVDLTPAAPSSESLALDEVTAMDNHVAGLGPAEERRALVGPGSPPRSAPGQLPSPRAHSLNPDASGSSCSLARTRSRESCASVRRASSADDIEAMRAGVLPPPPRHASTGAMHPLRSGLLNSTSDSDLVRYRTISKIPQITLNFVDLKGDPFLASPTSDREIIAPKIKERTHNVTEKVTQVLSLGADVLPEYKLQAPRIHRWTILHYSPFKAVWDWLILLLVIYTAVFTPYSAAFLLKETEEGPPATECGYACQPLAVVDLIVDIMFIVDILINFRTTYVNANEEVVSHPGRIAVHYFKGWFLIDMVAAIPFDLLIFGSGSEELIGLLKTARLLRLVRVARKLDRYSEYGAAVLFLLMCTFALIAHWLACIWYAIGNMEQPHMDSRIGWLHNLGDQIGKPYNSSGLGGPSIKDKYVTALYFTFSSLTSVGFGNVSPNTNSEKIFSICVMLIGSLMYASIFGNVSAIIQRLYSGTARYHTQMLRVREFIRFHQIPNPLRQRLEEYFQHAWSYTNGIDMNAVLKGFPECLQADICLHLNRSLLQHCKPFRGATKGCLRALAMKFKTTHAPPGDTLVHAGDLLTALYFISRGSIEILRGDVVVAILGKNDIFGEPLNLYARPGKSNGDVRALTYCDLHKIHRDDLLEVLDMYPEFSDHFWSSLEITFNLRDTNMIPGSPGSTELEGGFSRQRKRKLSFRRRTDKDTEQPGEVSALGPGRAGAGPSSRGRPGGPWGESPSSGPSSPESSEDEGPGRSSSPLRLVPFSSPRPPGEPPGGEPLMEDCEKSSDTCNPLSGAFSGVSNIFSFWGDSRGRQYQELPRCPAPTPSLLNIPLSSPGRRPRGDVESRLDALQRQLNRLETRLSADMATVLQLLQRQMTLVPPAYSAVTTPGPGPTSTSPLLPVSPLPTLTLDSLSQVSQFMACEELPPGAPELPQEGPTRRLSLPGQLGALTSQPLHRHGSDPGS
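Further: peak tail current of the secondary pulse compared with the same well before compound.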

| Compound | hERG current change (%, negative = inhibition) at 10uM [%] |
| --- | --- |
| COc1cc(OC)c2ccc(=O)oc2c1C(CC(=O)N1CCOCC1)c1ccc2c(c1)OCO2 (stereo not shown) | -0.731 |
| Cc1cccc2c1-c1sc(C(=O)NCCCN3CCC(C)CC3)cc1CO2 | -77.6 |
| CN1CCN(CCCNC(=O)CCC(=O)N2CCOc3ccccc32)CC1 | 5.46 |
| O=C(C1CCCN(c2ncnc3c2nc2n3CCCCC2)C1)N1CCN(c2ccccc2F)CC1 (stereo not shown) | -72 |
| CCN1CCN(CCCNC(=O)CCC(=O)N2CCOc3ccccc32)CC1 | -13 |
| O=C(NCCC(=O)N1CCCCC1)c1ccccc1Cl | -14.2 |
| Cc1nn(CCCC(=O)NCc2ccc(Cl)cc2)c(C)c1[N+](=O)[O-] | -41.9 |
| COc1ccc(/C=N/n2c(=O)[nH]c3c([nH]c4ccc(Cl)cc43)c2=O)cc1CN1CCCCC1 | -13 |
| CC(C)c1cccc(C(C)C)c1NC(=S)Nc1cccc(Cl)c1 | 5.01 |
| COc1ccc(NC(=O)c2sc3ncn(CC(=O)N4CCN(c5ccccn5)CC4)c(=O)c3c2C)c(OC)c1 | 19.5 |
| COc1ccc(C(=O)C2CCCN(CCO)C2)c(C)c1 (stereo not shown) | 4.23 |
| CCOC(=O)c1[nH]c2ccc(OC)cc2c1NC(=O)CCN1CCN(Cc2ccccc2)CC1 | -57.1 |
| O=C(CN1CCCCCC1)NCCN1C(=O)S/C(=C\c2ccccc2Cl)C1=O | -9.34 |
| COc1ccc(CN2CCCC(C(=O)c3ccc4c(c3)OCO4)C2)c(F)c1 (stereo not shown) | -64.2 |
| O=C(c1cccc(C(=O)N2CCN(c3ccc(F)cc3)CC2)c1)N1CCN(c2ccc(F)cc2)CC1 | -72.5 |
| COc1cc(NS(C)(=O)=O)ccc1Nc1c2ccccc2nc2ccccc12.Cl | -67.7 |
| CCOC(=O)c1cnc2c(C)cccc2c1NCCc1ccc(OC)c(OC)c1 | -66.9 |
| O=C(CN1CCN(c2ccc(F)cc2)CC1)NCc1ccc(Cl)cc1 | -62.7 |
| CC(C)O.CCc1nnc(NS(=O)(=O)c2ccc(NC(=O)C(c3ccccc3)c3ccccc3)cc2)s1 | 2.36 |
| COc1ccc(Cl)cc1NC(=O)CSc1nnc(CN2CCOCC2)n1-c1ccc(Cl)cc1 | -46.6 |

| Compound | hERG current change (%, negative = inhibition) at 10uM [%] |
| --- | --- |
| COc1ccccc1NC(=O)CCCCC(=O)Nc1ccccc1OC | 7.88 |
| O=C(CCN1C(=O)/C(=C/c2ccc(Cl)cc2)SC1=S)NCCCn1ccnc1 | -23.4 |
| O=C(c1ccc(Cl)cc1)N1CCC(O)(CSc2ccccc2)CC1 | -38.1 |
| Cc1cc(Cl)c2oc(C(=O)N3CCN(C(=O)c4ccco4)CC3)c(C)c2c1 | -53.9 |
| N/C(=N\OC(=O)CCCc1ccccc1)c1cccc([N+](=O)[O-])c1 | -3.9 |
| CC(=O)Nc1ccc(S(=O)(=O)NNC(=O)c2cccc(Br)c2)cc1 | 15.9 |
| O=C(NCCN1CCOCC1)c1cc2sccc2n1Cc1ccc(F)cc1 | -47 |
| Cc1ccc(S(=O)(=O)NCC(=O)N(CC2CCCO2)C(C(=O)NC2CCCCC2)C(C)C)cc1 (stereo not shown) | -52.7 |
| Cc1ccc(Cl)cc1NC(=O)c1ccccc1OCC(=O)N1CCOCC1 | -63.6 |
| O=c1c2c3nc4ccccc4nc3n(/N=C/c3ccccn3)c2ncn1-c1ccccc1 | 19.8 |
| OC(CNc1nc(-c2cccnc2)nc2ccccc12)c1ccccc1 (stereo not shown) | -36.4 |
| O=C(Cc1ccc([N+](=O)[O-])cc1)Nc1ccc2c(c1)OCO2 | -13.9 |
| CS(=O)(=O)c1cccc(-c2nnc(NC(=O)CCS(=O)(=O)c3ccccc3)o2)c1 | 3.82 |
| O=C(NCCC(=O)N(Cc1ccco1)Cc1cccs1)c1ccccc1Cl | -16.5 |
| CC(C)C(OC(=O)CN1C(=O)c2ccccc2C1=O)C(=O)NC1CCCC1 (stereo not shown) | 18.7 |
| COc1cc(NC(=O)COC(=O)Cn2cnc3c2c(=O)n(C)c(=O)n3C)cc(OC)c1 | 1.05 |
| COc1ccccc1CN1CCCC(C(=O)c2ccccc2OC)C1 (stereo not shown) | -47.2 |
| CCCC(=O)NC(=S)Nc1cccc(NC(=O)c2ccccc2Cl)c1 | -3.15 |
| CCOC(=O)/C=c1\s/c(=C(\C#N)C(=O)NC)n(-c2ccccc2)c1=O | 10.6 |
| NC12CC3CC(C1)CC(CC(=O)O)(C3)C2 | 10.8 |

| Compound | hERG current change (%, negative = inhibition) at 10uM [%] |
| --- | --- |
| CC1CCCN1CC#CC(O)(c1ccccc1)c1ccccc1.Cl (stereo not shown) | -60.7 |
| O=C(CCC(=O)N1CCN(Cc2ccc(F)cc2)CC1)Nc1nnc(C2CCCCC2)s1 | 6.92 |
| COC(=O)[C@@]1(Cc2ccccc2)C=C[C@@H](C)N1C(C)=O | 2.06 |
| CC(C(=O)NCCN1CCOCC1)c1ccc([N+](=O)[O-])cc1 (stereo not shown) | 16.7 |
| CCCCCOc1ccc(NC(=O)CSc2cccc3cccnc23)cc1 | 18.8 |
| CCN=C1S/C(=C\c2cn(C(C)=O)nc2-c2ccccc2)C(=O)N1CC | 8.23 |
| CCCCS(=O)CC(CS(=O)CCCC)OC(=O)c1ccc(C)cc1 (stereo not shown) | -49.2 |
| CC1CCN(C(=O)CSCC(=O)Nc2nc(-c3cccs3)cs2)CC1 | -20.6 |
| CCCCOc1ccc(C(=O)Nc2cc(C)c(OCC(=O)N3CCOCC3)c(C)c2)cc1 | -24.8 |
| C1=C(c2ccccc2)CCN(c2nc3ccccc3n3cnnc23)C1 | -8.21 |
| CC1(C)CC(=O)C2=C(C1)Oc1ncn(CCCn3ccnc3)c(=N)c1C2c1ccccc1 (stereo not shown) | -53.3 |
| CCOC(=O)Cc1csc(NC(=O)Cc2cccs2)n1 | 6.28 |
| Cc1cc(=O)n2c3ccccc3n(CC(O)CN3CCOCC3)c2c1C#N (stereo not shown) | 17.9 |
| OC(C#CCN1CCCC1)c1ccccc1 (stereo not shown) | -2.28 |
| Cc1cc[n+](CC(=O)c2ccc(NC(=O)c3ccccc3)cc2)cc1.[Br-] | 2.6 |
| O=C(O)c1ccccc1C(=O)Nc1ccc(S(=O)(=O)N2CCCC2)cc1 | 22.3 |
| CCOC(=O)C1CCN(S(=O)(=O)c2ccc3c(c2)CC(=O)N3C)CC1 | -22 |
| CC(=O)N1CCN(c2cc(N3CCc4ccccc4C3)c(F)cc2[N+](=O)[O-])CC1 | -41.3 |
